Screening results deposited in PubChem BioAssay by National Center for Advancing Translational Sciences (NCATS).
ClpP mod – qHTS Assay for Activators of ClpP | AID 651965, 2013 | ATP-dependent Clp protease proteolytic subunit (Bacillus subtilis (strain 168)), P80244 | hit rate 1.9% among 340,000 | purified B. subtilis ClpP, FRET peptide cleavage, 20 min | Potency, µM (top dose mostly 57.5 µM); active means well fitted falling curve with a large enough effect; inconclusive means small, poorly fitted or top-dose-only effect; inactive means no such curve, though single readings can be large or run the other way; further: the source files actives as falling curves though it sought activators and does not explain the sign; nearly all actives have a fitted effect of over 65% in size
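ClpP 10 microg/mL final, pH 8 Tris/KCl buffer with BSA, glycerol, Tween-20; compound pinned in; FRET-FV substrate; RT 20 min; Ex320/Em430; ΔFRET vs ADEP 5.8 microM, DMSO, no enzyme.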
GLP1R inv ag – acts as inverse agonist at human GLP-1 receptor; HEK293 GLP-1R CRE-luciferase, luminescence, 24 h; GLP-1R form is constitutively active; Potency, µM (doses to about 38.3 µM), actives largely listed as inhibitors; hit rate 1.6% among 410,000; further: nearly all actives have a fitted effect of over 55% in size
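HEK293 cells stably co-expressing a cAMP-responsive luciferase reporter and constitutively active GLP-1R were seeded, incubated 12 h, then exposed to compounds for 24 h at 37 C. Luminescence was read 12 min after detection reagent; inverse agonists lower signal.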
GLP1R cytotox – cytotoxicity counter-screen for GLP-1 receptor inverse agonists; HEK293 cAMP-luciferase reporter cells, luminescence, 24 h; Potency, µM (series often up to 38.3 µM), actives largely listed as inhibitors; hit rate 0.13% among 410,000;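 further: loss of luciferase light is scored as toxicity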
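Quantitative HTS format, 1536 wells, 200 cells/uL seeded. Compounds: 23 nL, 24 h, 37 °C. Detection: luciferase reagent, luminescence at 12 min RT; decreased signal taken as cytotoxic.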
p53 reactivation – restores transcriptional activity of mutant p53; H1299 p53-A138V BP100-luciferase reporter, luminescence, 24 h; Potency, µM (doses to about 92.2 µM), most hits filed as activators; hit rate 0.063% among 320,000; further: nearly all actives have a fitted effect of over 45% in size
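p53-null H1299 cells stably carrying temperature-sensitive p53-A138V and a BP100-luciferase reporter were pinned with compounds (4-point, 1:5 series) and held 24 hrs at 37 deg C. Luminescence was read 10 min after detection reagent.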
GLP-1R agonist – activates the human GLP-1 receptor | AID 624172 | HEK293 GLP-1R CRE-luciferase, luminescence, 4-6 h; cells express a hypersensitive GLP-1R form | hit rate 0.007% among 380,000 | P43220 | Potency, µM (top dose mostly 45.6 µM), most hits filed as activators
LDHA inh – LDHA (human) enzyme inhibition | hit rate 0.15% among 480,000 | AID 1347041 | P00338 | purified LDHA, NADH/diaphorase-resazurin fluorescence; stronger effect = lower value | activity change, % (values are at about 110 or 230 µM); in the data active means activity change below about -30%; inconclusive means mostly about -25% to -30%
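Human LDH5 (2 nM) was incubated with 0.06 mM NADH and 0.2 mM pyruvate for 5 min at room temperature in Tris pH 7.4. Remaining NADH was coupled through diaphorase/resazurin, and resorufin fluorescence was read at 0 and 20 min.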
Numbers stand for hits; n = inactive; u = inconclusive; x = not tested or not shown; ! = repeats disagree; [ ] = remark or other dose. Sampled rows, rich in hits. Any-hit rate of the full collection: about 2.9%. Unless noted, the call rests on the fitted dose curve; in most records, active means well fitted curve in the direction sought with a large enough effect; inconclusive means small, poorly fitted or top-dose-only effect, or another doubt; inactive means no such curve, though single readings can be large; an effect the other way counts as inactive or inconclusive.

SMILES	ClpP mod	GLP1R inv ag	GLP1R cytotox	p53 reactivation	GLP-1R agonist	LDHA inh
C[C@H](CO)N1C[C@H](C)[C@H](CN(C)S(=O)(=O)c2cccc(F)c2)OCc2ccccc2-c2c(n(C)c3ccccc23)C1=O	n	11.2µM	n	x	n	n
C=CCn1c(SCC(=O)N2CCc3ccccc3C2)nc2sc(CC)cc2c1=O	20µM	u	n	n	n	n
Cc1ccc(NS(=O)(=O)c2ccc(C(=O)NCC3CCCO3)cc2)cc1C (centres undefined)	x	x	x	x	x	n
COc1ccc(N(CC(=O)N2CCc3ccccc32)S(=O)(=O)c2c(C)nn(C)c2C)cc1	n	n	n	n	n	n
Nc1ccccc1OCCOc1ccccc1N	n	u	u	u	n	n
CCN(CC)c1nc(-c2ccccn2)nc(-c2ccccc2)c1C#N	x	13µM	u	n	n	n
Cc1oc(-c2ccccc2)nc1CC(=O)NC1CCCCNC1=O (centres undefined)	x	x	x	x	x	n
COc1cccc(/C=C2\SC(=S)N(CC(=O)N(C)C3CCS(=O)(=O)C3)C2=O)c1 (centres undefined)	n	n	n	u	n	n
CCCCNC(=O)CC1N=C2c3ccccc3N=C(SCC(=O)NCc3ccccc3Cl)N2C1=O (centres undefined)	18µM	n	n	x	x	n
CCN(CC)CCN(C(=O)c1ccc2c(c1)OCCO2)c1nc2cc(C)cc(C)c2s1	n	11µM	n	u	n	n
CCCCc1nc(NCCNC(=O)c2ccccc2)c(C#N)c2c1CSC(C)(C)C2	28µM	8.9µM	u	n	n	n
Cc1ccc(F)cc1NC(=O)CCCSc1nc2ccccc2s1	x	x	x	x	x	n
CCOC(=O)CSc1nc2cc(OC)ccc2cc1C#N	31.6µM	n	n	u	n	n
COc1ccc(CCNC(=O)c2ccc(Cn3c(SCc4ccccc4)nc4cccnc43)cc2)cc1	31.6µM	n	n	x	x	n
O=C(CNC(=O)Cn1ccc2ccccc2c1=O)NCCCN1CCN(c2cccc(Cl)c2)CC1	n	10µM	n	n	n	n
COc1ccc(OC)c(S(=O)(=O)NC2CCSc3ccccc32)c1 (centres undefined)	x	u	n	n	n	n
O=C1CC(C(=O)Nc2ccccc2)C2(CCCCC2)O1 (centres undefined)	n	n	n	n	n	n
CCC(C)NC(=O)Cn1c(-c2cccs2)cc2cc(Cl)ccc21 (centres undefined)	u	n	n	x	x	n
CC1CCC(=C(C#N)c2nc(-c3cc4ccccc4oc3=O)cs2)CC1 (centres undefined)	3.5µM	n	n	u	n	n
COc1cccc2cc(C(=O)NCCOc3ccccc3F)c(=O)oc12	x	x	x	x	x	n
Cc1ccc(-c2nc(C#N)c(NCc3cccc4c3OCO4)o2)cc1	31.6µM	n	n	n	n	n
CCCN1CCN(c2ncnc3sc(C(=O)Nc4cccc(Cl)c4C)c(C)c23)CC1	n	u	n	x	x	n
Cc1ccc(C2C=C(c3ccccc3OC(F)F)Nc3ncnn32)cc1 (centres undefined)	22µM	n	n	n	n	n
CC(C)Sc1oc(-c2ccco2)nc1S(=O)(=O)c1ccccc1	n	n	n	n	n	n
COc1ccccc1C/C(N)=N/OC(=O)COc1ccc(C)cc1C	n	n	n	x	n	n
SMILES	ClpP mod	GLP1R inv ag	GLP1R cytotox	p53 reactivation	GLP-1R agonist	LDHA inh
COc1ccc(Cn2c(SCc3ccc(C(=O)NCc4cccs4)cc3)nc3cccnc32)cc1	28.2µM	n	n	x	x	n
O=C(C1CCN(S(=O)(=O)c2ccccc2)CC1)N1CCN(c2ccccc2)CC1	n	n	n	n	n	n
COc1ccccc1CNC(=O)CC1Sc2ccccc2NC1=O (centres undefined)	x	n	n	n	n	n
Cc1ccc(N(Cc2cc3ccc(C)cc3[nH]c2=O)S(=O)(=O)c2ccccc2)c(C)c1	n	n	n	n	n	n
O=C(Nc1nn(Cc2ccc(Cl)cc2)cc1Br)c1ccc(COc2ccccc2Cl)o1	n	5µM	n	n	n	n
C1CCCCCC(NCCN2CCNCC2)CCCCC1	n	6.3µM	11µM	n	n	n
O=C(CNC(=O)c1ccccc1)NCC(=O)OCC(=O)c1ccc2ccccc2c1	n	x	x	x	x	n
Cc1ccc(SCCN2CCN(Cc3ccccc3)CC2)cc1	n	u	n	n	n	-31
O=C(CSc1nc2nn(-c3ccccc3)c(=O)c-2c2n1CCCCC2)c1ccc(O)c(O)c1	n	n	n	28µM	n	n
CC1(c2ccccc2)NC(=O)N(CC(=O)Nc2ccc(Cl)c(S(=O)(=O)N3CCCCC3)c2)C1=O (centres undefined)	n	u	n	n	n	n
C=CCc1cccc(/C=N/NC(=O)CCCNc2ccc(C)cc2)c1O	n	10µM	u	u	n	n
O=S(=O)(c1ccc(SCc2cc(Cl)c3c(c2)OCCCO3)nc1)N1CCCC1	x	x	x	x	x	n
Cc1ccc(C)c(OCCC(=O)Nc2cc(S(=O)(=O)N3CCCCC3)ccc2C)c1	x	11µM	n	n	n	n
COc1cccc(OCCNc2ccc([N+](=O)[O-])cn2)c1	n	u	n	n	n	n
O=C1CC(C(=O)Nc2ccc(C(=O)O)cc2)C(c2ccccc2)O1 (centres undefined)	n	n	n	n	n	n
O=C(O)c1cnc(-c2ccccc2)nc1Sc1ccccc1	n	n	n	n	n	-39.7
CCOc1ccc(NC(=S)N2CCCN(Cc3cccc(Cl)c3)C2)cc1	x	u	n	n	n	n
S=C(NN=Cc1ccccn1)N(Cc1ccccn1)Cc1ccccn1	22µM	u	u	x	n	n
O=C(CN1C(=O)NC2(CCOc3ccccc32)C1=O)NCc1ccccc1 (centres undefined)	11.2µM	n	n	n	n	n
CC(=O)Nc1ccc(NS(=O)(=O)c2cc(Cl)sc2Cl)cc1	x	u	n	n	n	n
Cc1nc(-c2ccc(S(=O)(=O)N3CCN(Cc4ccccc4)CC3)s2)cs1	n	u	n	n	n	n
Nc1ccc(C(=O)c2ccncc2)cc1	x	x	x	x	x	n
Cc1ccc(CNc2nnnn2C)cc1	n	n	n	x	n	n
COc1ccc(-n2cccc2/C=C2/NC(=O)N(c3cccc(Cl)c3)C2=O)cc1	25µM	n	n	n	n	n
CC(C)=CCNc1ncnc2c1c(C#N)cn2C1OC(CO)C(O)C1O (centres undefined)	n	n	n	x	n	-52
Nc1c(C(=O)Nc2ccc3c(c2)OCCO3)nnn1Cc1ccc(F)cc1	11µM	n	n	n	n	n
O=C(CNC(=O)c1ccccc1Cl)OCC(=O)N1CCc2ccccc21	n	n[0.307 µM]	n[0.307 µM]	n	n	n
CCC(=O)Nc1cc(OC)c(NC(=O)c2ccccc2)cc1OC	n	n	n	n	n	n
CCN1CCN(CCNC(=O)c2ccc3c(c2)N(Cc2ccc(F)cc2)C(=O)/C(=C/c2ccccc2)S3)CC1	x	10µM	u	n	n	n
CCN(CC)C(=O)c1sc2nc(N3CCOCC3)c3c(c2c1N)CCCC3	25µM	n	n	n	n	n
